Reference: PubChem BioAssay (NCATS)
A number with no mark means an inactive call. Results filed as inconclusive are left out. A call without a number means that no potency is given here. Calls of active or inactive are those of the source. Unless noted, calls follow the shape of the dose curve; as a rule, active = well fitted curve in the direction sought with a large enough effect; inconclusive = small, poorly fitted or top-dose-only effect, or another doubt; inactive = no such curve, though single readings can be large; an effect the other way counts as inactive or inconclusive.

Key:
[1] = tested on: Hek293T; assay: Primary qHTS to identify gynecologic anti-cancer compounds using libraries of approved drugs and bioactive compounds (AID 1345084); settings: Gynecologic cancer cell panel viability, ATPlite luminescence, 48 h, control line for the selectivity index; series mostly up to 57.5 µM; also: nearly all actives have a fitted effect of over 55% in size
Outline: (§1)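 48 h compound exposure at 37 C, 5% CO2; five-point qHTS. ATPlite luminescence readout of cell ATP.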

[2] = tested on: JEG-3; assay: as above; settings: Gynecologic cancer cell panel viability, ATPlite luminescence, 48 h; series mostly up to 57.5 µM
Outline: as §1

[3] = tested on: OV90; assay: as above; settings: Gynecologic cancer cell panel viability, ATPlite luminescence, 48 h; series mostly up to 57.5 µM
Outline: as §1

[4] = tested on: PA-1; assay: as above; settings: Gynecologic cancer cell panel viability, ATPlite luminescence, 48 h; series mostly up to 57.5 µM
Outline: as §1

[5] = tested on: SKOV3; assay: as above; settings: Gynecologic cancer cell panel viability, ATPlite luminescence, 48 h; series mostly up to 57.5 µM
Outline: as §1

[6] = tested on: Tov-21-G; assay: as above; settings: Gynecologic cancer cell panel viability, ATPlite luminescence, 48 h; series mostly up to 57.5 µM
Outline: as §1

[7] = tested on: Tov112D; assay: as above; settings: Gynecologic cancer cell panel viability, ATPlite luminescence, 48 h; series mostly up to 57.5 µM
Outline: as §1

[8] = Drug repurposing screens with cells derived from glioblastoma tumor samples (AID 1345199); settings: GBM patient neurospheres viability, ATP luminescence, 48 h; tumour line A; also: potency is read from the fitted curve at half-maximal effect; nearly all actives have a fitted effect of over 40% in size
Outline: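 Four patient lines of CD133+ GBM neurospheres were screened at several concentrations; hits were retested in those lines plus three slower-growing GBM lines, using 48-hour treatment and ATP-based viability.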

[9] = qHTS assay to identify inhibitors of the type 1 interferon - major histocompatibility complex class I in skeletal muscle: Counter screen cell viability and HiBit confirmation (AID 1347412); settings: iHSKM muscle cells + IFN-b, HiBiT or CellTiter-Glo, 24 h; Viability; at 45.9 µM (top of the series); also: nearly all actives have a fitted effect of over 60% in size
Outline: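 Duplicate plates, pinned identically: one read for HiBiT-tagged endogenous HLA-B luminescence, the other for ATP-content viability via CellTiter Glo. Cells were genome-engineered human myoblasts given 4 ng/ml IFN-b; compounds 12-pt, 1:3 from 46 uM final; 24 hr exposure.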

[10] = target: Nuclear receptor subfamily 1 group I member 2 (Rattus norvegicus) (UniProt Q9R1A7); assay: qHTS assay for small molecule activators of the rat pregnane X receptor (rPXR) signaling pathway (AID 651751; call rule not given here); settings: rPXR reporter cells, luciferase (One-Glo), 24 h
Sequence of Nuclear receptor subfamily 1 group I member 2 (Rattus norvegicus) (Q9R1A7 whole entry, looked up): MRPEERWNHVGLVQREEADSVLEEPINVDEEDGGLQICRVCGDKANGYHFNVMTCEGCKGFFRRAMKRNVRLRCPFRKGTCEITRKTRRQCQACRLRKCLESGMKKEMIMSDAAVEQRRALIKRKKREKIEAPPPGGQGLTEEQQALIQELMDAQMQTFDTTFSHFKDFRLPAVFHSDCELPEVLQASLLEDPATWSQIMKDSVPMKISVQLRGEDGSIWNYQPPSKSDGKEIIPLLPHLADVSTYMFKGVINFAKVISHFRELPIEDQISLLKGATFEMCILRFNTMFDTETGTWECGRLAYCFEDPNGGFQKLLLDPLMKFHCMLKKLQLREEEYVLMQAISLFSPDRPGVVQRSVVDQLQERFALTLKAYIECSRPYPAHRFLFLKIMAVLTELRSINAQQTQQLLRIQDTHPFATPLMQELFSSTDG

[11] = qHTS assay for small molecule activators of the human pregnane X receptor (PXR) signaling pathway (AID 720659; call rule not given here)

With `CC(C)[C@H]1CCC(CO)=C[C@@H]1/C=C(\CO)C(=O)O` the Potency [1] was “inactive”, the Potency [2] was “inactive” and the Potency [3] was “inactive”. For the same compound, the Potency [4] was “inactive”, the Potency [5] was “inactive” and the Potency [6] was “inactive”. The Potency [7] was “inactive”.

For `C[C@@H](OC(=O)/C=C/c1ccc(O)cc1)C1=C[C@]2(C=C[C@@H]3C(C(=O)O)=CO[C@@H](O[C@@H]4O[C@H](CO[C@@H]5O[C@H](CO)[C@@H](O)[C@H](O)[C@H]5O)[C@@H](O)[C@H](O)[C@H]4O)[C@@H]32)OC1=O`, the Potency [1] was “inactive”, the Potency [2] was “inactive” and the Potency [3] was “inactive”. The Potency [4] was “inactive”, the Potency [5] was “inactive” and the Potency [6] was “inactive”. The Potency [7] was “inactive”.

For `O=c1c2cccnc2n(-c2cccc([N+](=O)[O-])c2)c(=O)n1Cc1ccncc1`, the Potency [1] was “inactive”, the Potency [2] was “inactive” and the Potency [3] was “inactive”. The Potency [4] was “inactive”, the Potency [5] was “inactive” and the Potency [6] was “inactive”. For the same compound, the Potency [7] was “inactive”.

In the case of `CCC(C)(O)C(O)C(=O)OCc1ccc(O[C@@H]2O[C@H](CO)[C@@H](O)[C@H](O)[C@H]2O)cc1` (stereo partly specified), the Potency [1] is reported as “inactive”, the Potency [2] is reported as “inactive” and the Potency [3] is reported as “inactive”. For the same compound, the Potency [4] was “inactive”, the Potency [5] was “inactive” and the Potency [6] was “inactive”. The Potency [7] was “inactive”.

In the case of `CC1CCC2C(C(=O)O)=CC3CC(C)(C)CC132` (stereo unspecified), the Potency [1] is reported as “inactive”, the Potency [2] is reported as “inactive” and the Potency [3] is reported as “inactive”. For the same compound, the Potency [4] was “inactive”, the Potency [5] was “inactive” and the Potency [6] was “inactive”. The Potency [7] was “inactive”.

For `OCc1ccccc1O[C@@H]1O[C@H](CO)[C@@H](O)[C@H](O)[C@H]1O`, the Potency [1] was “inactive”, the Potency [2] was “inactive” and the Potency [3] was “inactive”. The Potency [4] was “inactive”, the Potency [5] was “inactive” and the Potency [6] was “inactive”. For the same compound, the Potency [7] was “inactive”.

For `O=c1c2ccccc2nc2n1CCC2O` (stereo unspecified), the Potency [1] was “inactive”, the Potency [2] was “inactive” and the Potency [3] was “inactive”. For the same compound, the Potency [4] was “inactive”, the Potency [5] was “inactive” and the Potency [6] was “inactive”. For the same compound, the Potency [7] was “inactive”.

In the case of `C1CCN2CC3C[C@@H](CN4CCCC[C@@H]34)[C@H]2C1`, the Potency [1] is reported as “inactive”, the Potency [2] is reported as “inactive” and the Potency [3] is reported as “inactive”. For the same compound, the Potency [4] was “inactive”, the Potency [5] was “inactive” and the Potency [6] was “inactive”. For the same compound, the Potency [7] was “inactive”.

In the case of `CC(C)=CCCC1(C)Oc2cc3c(c4c2C2C(O4)C(C)(O)CCC21)CN(C(CCC(=O)O)C(=O)O)C3=O` (stereo unspecified), the Potency [1] is reported as “inactive”, the Potency [2] is reported as “inactive” and the Potency [3] is reported as “inactive”. For the same compound, the Potency [4] was “inactive”, the Potency [5] was “inactive” and the Potency [6] was “inactive”. The Potency [7] was “inactive”.

With `COc1ccc(/C=C/C(=O)O[C@@H]2[C@@H](O)[C@H](C)O[C@@H](OC3C4C=COC(O[C@@H]5O[C@H](CO)[C@@H](O)[C@H](O)[C@H]5O)C4C4(CO)OC34)[C@@H]2O)cc1OC` (stereo partly specified) the Potency [1] was “inactive”, the Potency [2] was “inactive” and the Potency [3] was “inactive”. The Potency [4] was “inactive”, the Potency [5] was “inactive” and the Potency [6] was “inactive”. The Potency [7] was “inactive”.

For `CC(C)(O)C1CCC2(C)C3C(O)C4C(C13)C42CO` (stereo unspecified), the Potency [1] was “inactive”, the Potency [2] was “inactive” and the Potency [3] was “inactive”. For the same compound, the Potency [4] was “inactive”, the Potency [5] was “inactive” and the Potency [6] was “inactive”. For the same compound, the Potency [7] was “inactive”.

For `CC(=O)N(O)CCCCCN1C(=O)CCC1=O`, the Potency [1] was “inactive”, the Potency [2] was “inactive” and the Potency [3] was “inactive”. For the same compound, the Potency [4] was “inactive”, the Potency [5] was “inactive” and the Potency [6] was “inactive”. The Potency [7] was “inactive”.

`CNC(=O)[C@H]1O[C@@H](n2cnc3c(NCc4ccc(N)c(I)c4)ncnc32)[C@H](O)[C@@H]1O` gave an activity change, negative = cytotoxicity [1] of 0.59% [at 11.6 µM], an activity change, negative = cytotoxicity [2] of 20.5% [at 11.6 µM] and an activity change, negative = cytotoxicity [3] of -0.89% [at 11.6 µM]. It also gave an activity change, negative = cytotoxicity [4] of 0.696% [at 11.6 µM], an activity change, negative = cytotoxicity [5] of -8.5% [at 11.6 µM] and an activity change, negative = cytotoxicity [6] of 15.7% [at 11.6 µM]. It also gave an activity change, negative = cytotoxicity [7] of 25.2% [at 11.6 µM].

With `CC(=O)O[C@H]1[C@H](Oc2ccccc2COC(=O)C2(O)C=CCCC2=O)O[C@H](CO)[C@@H](O)[C@@H]1O` (stereo partly specified) the Potency [1] was “inactive”, the Potency [2] was “inactive” and the Potency [3] was “inactive”. For the same compound, the Potency [4] was “inactive”, the Potency [5] was “inactive” and the Potency [6] was “inactive”. For the same compound, the Potency [7] was “inactive”.

`C[C@@H]1O[C@@H](O[C@@H]2[C@@H](O)[C@@H](O)[C@H](O[C@@H]3[C@@H](O)[C@@H](O[C@]4(CO)O[C@H](CO)[C@@H](O)[C@@H]4OC(=O)/C=C/c4ccc(O)cc4)O[C@H](CO)[C@H]3OC(=O)/C=C/c3ccc(O)cc3)O[C@H]2C)[C@H](O)[C@H](O)[C@H]1O` showed an activity change, negative = cytotoxicity [1] of 1.13% [at 11.6 µM], an activity change, negative = cytotoxicity [2] of -6.75% [at 11.6 µM] and an activity change, negative = cytotoxicity [3] of 7.74% [at 11.6 µM]. The activity change, negative = cytotoxicity [4] was -5.64% [at 11.6 µM], the activity change, negative = cytotoxicity [5] was -21.8% [at 11.6 µM] and the activity change, negative = cytotoxicity [6] was -2.88% [at 11.6 µM]. It also gave an activity change, negative = cytotoxicity [7] of -1.04% [at 11.6 µM].

For `CC1(C)CC2C(O)C3=C(CC(C)(O)C2C1)C(=O)OC3O` (stereo unspecified), the Potency [1] was “inactive”, the Potency [2] was “inactive” and the Potency [3] was “inactive”. The Potency [4] was “inactive”, the Potency [5] was “inactive” and the Potency [6] was “inactive”. The Potency [7] was “inactive”.

In the case of `CN1CC[C@@H](NC(=O)Nc2ccc(C#N)cc2)C[C@@H]1c1nc2ccccc2[nH]1`, the Potency [1] is reported as “inactive”, the Potency [2] is reported as “inactive” and the Potency [3] is reported as “inactive”. The Potency [4] was “inactive”, the Potency [5] was “inactive” and the Potency [6] was “inactive”. For the same compound, the Potency [7] was “inactive”.

With `C=C1CCC2C(C)(COC3OC(COC(=O)CC(=O)O)C(O)C(O)C3O)CCCC2(C)C1CCC1=CCOC1=O` (stereo unspecified) the Potency [1] was “inactive”, the Potency [2] was “inactive” and the Potency [3] was “inactive”. The Potency [4] was “inactive”, the Potency [5] was “inactive” and the Potency [6] was “inactive”. For the same compound, the Potency [7] was “inactive”.

For `C/C(=C/CO)CC[C@@H]1[C@@]2(C)CCC[C@](C)(C(=O)O)C2CC[C@@]1(C)O` (stereo partly specified), the Potency [1] was “inactive”, the Potency [2] was “inactive” and the Potency [3] was “inactive”. The Potency [4] was “inactive”, the Potency [5] was “inactive” and the Potency [6] was “inactive”. The Potency [7] was “inactive”.

In the case of `CCC(CCO[C@@H]1O[C@H](CO[C@H]2OC[C@](O)(CO)[C@H]2O)[C@@H](O)[C@H](O)[C@H]1O)C(C)(C)O` (stereo partly specified), the Potency [1] is reported as “inactive”, the Potency [2] is reported as “inactive” and the Potency [3] is reported as “inactive”. The Potency [4] was “inactive”, the Potency [5] was “inactive” and the Potency [6] was “inactive”. For the same compound, the Potency [7] was “inactive”.

Compound `C/C=C(\C)C(=O)OC[C@H]1O[C@H](O[C@H]2O[C@H](CO)[C@@H](OC(=O)/C(C)=C/C)[C@H](O)[C@H]2O[C@@H]2O[C@H](CO)[C@@H](O)[C@H](O)[C@H]2O)[C@H](O[C@@H]2O[C@H](CO)[C@@H](O)[C@H](O)[C@H]2O)[C@@H](O)[C@@H]1O` has an activity change, negative = cytotoxicity [1] of 8.94% [at 11.6 µM], an activity change, negative = cytotoxicity [2] of 2.7% [at 11.6 µM] and an activity change, negative = cytotoxicity [3] of 8.14% [at 11.6 µM]. It also gave an activity change, negative = cytotoxicity [4] of 33.8% [at 11.6 µM], an activity change, negative = cytotoxicity [5] of 3.25% [at 11.6 µM] and an activity change, negative = cytotoxicity [6] of 22.3% [at 11.6 µM]. It also gave an activity change, negative = cytotoxicity [7] of 9.9% [at 11.6 µM].

For `CCC(NC(=O)CC(NC(=O)C(CO)NC(=O)C(CC)NC(=O)c1ccc[nH]1)c1ccccc1)C(=O)O` (stereo unspecified), the Potency [1] was “inactive”, the Potency [2] was “inactive” and the Potency [3] was “inactive”. The Potency [4] was “inactive”, the Potency [5] was “inactive” and the Potency [6] was “inactive”. For the same compound, the Potency [7] was “inactive”.

In the case of `CCC[C@@H]1C[C@@H](C(=O)N[C@@H]([C@H]2O[C@H](SC)[C@H](O)[C@@H](O)[C@@H]2O)[C@@H](C)O)N(C)C1`, the Potency [1] is reported as “inactive”, the Potency [2] is reported as “inactive” and the Potency [3] is reported as “inactive”. The Potency [4] was “inactive”, the Potency [5] was “inactive” and the Potency [6] was “inactive”. For the same compound, the Potency [7] was “inactive”.

With `Nc1c(Br)cc(Br)cc1CNC1CCC(O)CC1` (stereo unspecified) the Potency [8] was 14.1 µM (active).

For `CC[C@H]1OC(=O)C[C@@H](O)[C@H](C)[C@@H](O[C@@H]2O[C@H](C)[C@@H](O)[C@H](N(C)C)[C@H]2O)[C@@H](CCN2C[C@H](C)C[C@H](C)C2)C[C@@H](C)C(=O)/C=C/C(C)=C/[C@@H]1CO[C@@H]1O[C@H](C)[C@@H](O)[C@@H](OC)[C@H]1OC`, the Potency [8] was 22.4 µM (active).

Work on `NS(=O)(=O)OC[C@@H]1C[C@@H](n2ccc3c(N[C@H]4CCc5ccccc54)ncnc32)C[C@@H]1O` yielded an activity change, negative = inhibition [9] of -12.3%.

In the case of `CC1=C2[C@@H]([C@H](C)CC[C@H]2/C=C(\C)C(=O)O)[C@H](O)C1`, the max response [10] is reported as -1.26% and the outcome [11] is reported as “inactive”.
